Experiments:
Type in all cases: functional
Plasmodium falciparum [1] = assay: GSK_TCMDC: Inhibition of Plasmodium falciparum 3D7 in whole red blood cells, using parasite LDH activity as an index of growth. Test compounds present at 2uM
Plasmodium falciparum [2] = assay: GSK_TCMDC: Inhibition of Plasmodium falciparum Dd2 in whole red blood cells, using parasite LDH activity as an index of growth. Test compounds present at 2uM
HepG2 = assay: GSK_TCMDC: Percent inhibition of human HepG2 cell line. Test compounds present at 10uM.

SMILES	Inhibition (Plasmodium falciparum [1]) [%]	Inhibition (Plasmodium falciparum [2]) [%]	Inhibition (HepG2) [%]
O=C(Nc1ccc(F)cc1)NC1CCN(CCCCCNC(=O)C2CC2c2ccc(Cl)c(Cl)c2)CC1 (centres undefined)	100	20	46
COc1ccc(NC(=O)Nc2ccc(-c3ccc(-c4nc5cccc(C)c5[nH]4)s3)cc2)cc1	100	96	74
CC(=O)c1cc(N2CCCC2)ccc1N	97	97	1
Cc1ccc(NCC(=O)Nc2ccc(F)c(Cl)c2)cc1S(=O)(=O)N1CCOCC1	98	97	2
O=C(Nc1ccc(-c2nc3ccccc3[nH]2)cc1)c1cccc(S(=O)(=O)N2CCCC2)c1	100	64	0
COc1ccc2ncc(F)c(CCN3CC[C@@H](CNCc4cc(C)c5c(c4)OCCO5)C3)c2n1.Cl	98	44	22
Cc1cc(-c2cccc(CNCCc3ccc(Cl)cc3)c2)cnc1N.Cl	90	3	19
COc1cc(NC(=O)/C=C/c2ccccc2Cl)cc(OCCN2CCC(O)(c3ccccc3)CC2)c1.O=C(O)C(=O)O	100	46	48
CC1CN(c2ccc3occ(C(=O)Nc4ccc(-c5ccncc5)c(Cl)c4)c3c2)CC(C)N1C.Cl (centres undefined)	100	96	14
CCCCN1CCCN(Cc2cccc(NC(=O)c3ccc(-c4ccccc4)cc3)c2)CC1.O=C(O)C(F)(F)F	92	8	19
Cn1nc(-c2ccc(NC(=O)Nc3cc(C(F)(F)F)cc(C(F)(F)F)c3)c(F)c2)c2cnc(NCCN3CCOCC3)nc21.O=C(O)C(F)(F)F	94	37	43
COc1ccc2nccc([C@@H](O)CN3CCC(NCCc4c[nH]c5ccccc45)CC3)c2c1.O=C(O)C(=O)O	98	77	0
O=C(/C=C/c1ccc(Cl)c(Cl)c1)NCCCCCN1CCC(NC(=O)Nc2ccc3c(c2)OCO3)CC1	100	5	12
Clc1cccc(C=NN=c2cc[nH]c3ccccc23)c1	100	44	5
CCn1c2ccccc2c2cc(C=NN=c3cc(C)[nH]c4ccccc34)ccc21	100	97	19
Cc1ccccc1C1CCN(C2CCC(NC(=O)/C=C/c3cccc(Cl)c3F)CC2)CC1 (centres undefined)	100	37	87
N#Cc1cccc(C(=O)Nc2ccc(-c3cccc(CN4CCCC4)c3)cc2)c1.O=C(O)C(F)(F)F	100	79	15
Cc1cc2nc(-c3ccc(C(=O)NCc4ccc(Cl)c(Cl)c4)cc3)[nH]c2cc1C	96	83	6
Cc1cc(NC(=O)Nc2cccc(C#N)c2)c2ccccc2n1	100	82	17
CN(C(=O)/C=C/c1c(Cl)cccc1Cl)C1CCN(CCCCCNC(=O)/C=C/c2ccc(Cl)c(Cl)c2)CC1	92	62	78
O=C(NC1CCCCN(Cc2ccccc2O)C1)c1ccc(Cl)c(Cl)c1.O=C(O)C(F)(F)F (centres undefined)	96	96	0
CN(C)c1ccc(CN2CCCC(CNC(=O)c3ccc(-c4cccc(C(F)(F)F)c4)s3)C2)cc1.O=C(O)C(F)(F)F (centres undefined)	89	37	32
CCCC(C)NC(=O)[C@H](Cc1ccccc1)NC(=O)c1ccc(O)c(-c2ccc(OC)cc2)c1 (some centres undefined)	85	1	12
CCOc1cc(Br)c(C(C)NC(=O)c2cccc(OC)c2)cc1OCC (centres undefined)	90	37	0
Cl.O=C1COc2ccc(S(=O)(=O)N3CCC[C@@H]3CCN3CCC(c4c[nH]c5cnccc45)CC3)cc2N1	100	6	0
COc1cccc(OC)c1CN1CCC(N(C)CCCCCCCCN2CCC(OC(=O)Nc3ccccc3-c3ccccc3)CC2)CC1	99	100	100
Cc1ncccc1C(=O)Nc1cccc(-c2cccc(-c3nc4cccc(C)c4[nH]3)c2)c1	93	69	6
NC1=NC(c2ccccc2)(c2ccccc2)C(=O)N1C1CCCCC1.O=CO	100	87	13

From ChEMBL document CHEMBL1157539, “Thousands of chemical starting points for antimalarial lead identification” (Nature, 2010)
